Measurements taken from PubChem BioAssay AID1030 (National Center for Advancing Translational Sciences (NCATS), 2008).
In all, about 220,000 compounds went through this assay and about 16,000 (7.3%) were called active. Where a call stands in place of a potency, no number is given. Not shown: some 25% with an inconclusive outcome. Calls follow the shape of the dose curve; as a rule, active = well fitted inhibition curve with a large enough effect (not every such curve was filed as active); inconclusive = small, poorly fitted or top-dose-only effect, or another doubt; inactive = no such curve, though single readings can be large or run the other way. For the sample, actives were picked, then their nearest neighbours and some compounds at random.
Potency is read from the fitted curve at half-maximal effect.

These compounds were tested against Aldehyde dehydrogenase 1A1 (Homo sapiens) (UniProt P00352) (assay: qHTS Assay for Inhibitors of Aldehyde Dehydrogenase 1 (ALDH1A1)). Conditions: Purified ALDH1A1, NADH fluorescence, propionaldehyde substrate; series mostly up to 75.3 µM.
Aldehyde dehydrogenase 1A1 (Homo sapiens), sequence (P00352 whole entry, looked up): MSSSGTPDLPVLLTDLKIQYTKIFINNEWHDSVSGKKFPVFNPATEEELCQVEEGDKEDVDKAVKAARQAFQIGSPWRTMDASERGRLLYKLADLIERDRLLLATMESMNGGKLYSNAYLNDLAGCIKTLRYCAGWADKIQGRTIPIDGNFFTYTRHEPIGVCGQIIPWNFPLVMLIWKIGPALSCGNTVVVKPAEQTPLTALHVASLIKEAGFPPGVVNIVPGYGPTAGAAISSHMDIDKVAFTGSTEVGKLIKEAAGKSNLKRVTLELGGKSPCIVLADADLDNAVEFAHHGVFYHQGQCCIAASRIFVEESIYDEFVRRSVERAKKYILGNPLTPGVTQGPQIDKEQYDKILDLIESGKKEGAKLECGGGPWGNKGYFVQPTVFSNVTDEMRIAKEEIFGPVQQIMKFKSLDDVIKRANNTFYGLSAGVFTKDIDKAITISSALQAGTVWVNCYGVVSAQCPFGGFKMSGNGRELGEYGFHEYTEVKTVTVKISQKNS
`COc1ccc(OC)c(-n2c(=S)[nH]c3cc(C(=O)N4CCCCC4)ccc3c2=O)c1` was tested, and the Potency was “inactive”.
With `C[C@@H](Nc1nc(-c2ccccc2)nc2c1oc1ccccc12)C(=O)O` the Potency was 7.08 µM (active).
In the case of `C=C(C)Cn1c(N2CCCC2)nc2c1c(=O)[nH]c(=O)n2C`, the Potency is reported as “inactive”.
For `COc1cc(-c2nn3c(-c4cccc(C)c4)nnc3s2)cc(OC)c1OC`, the Potency was “inactive”.
In the case of `CCOC(=O)CCCN1CC(O)=C(c2nc3ccccc3s2)C1=N`, the Potency is reported as “inactive”.
For `Cc1nn(C)c(C)c1S(=O)(=O)N1CCC(CO)(Cc2ccc(Cl)cc2)CC1`, the Potency was “inactive”.
For `CCOc1ccc(-n2cnnn2)cc1S(=O)(=O)N1CCC(C)CC1C` (stereo unspecified), the Potency was “inactive”.
In the case of `COc1cc(C(=O)Nc2cc(C(F)(F)F)ccc2-n2cncn2)cc(OC)c1OC`, the Potency is reported as “inactive”.
In the case of `COc1ccc(-c2ccc(CCC(=O)O)n2NC(=O)c2ccc(C(C)(C)C)cc2)cc1`, the Potency is reported as 2.24 µM (active).
For `COc1ccc(NC(=O)c2ccc(OC)cc2)cc1`, the Potency was “inactive”.
With `OCCC1CN(Cc2ccc3nsnc3c2)CCN1C1CCCC1` (stereo unspecified) the Potency was “inactive”.
For `CCC(c1nnnn1Cc1ccco1)N(CCc1ccccc1)Cc1cc2ccc(OC)cc2[nH]c1=O` (stereo unspecified), the Potency was 10 µM (active).
`Cc1ccc(CNC(=O)CC2Sc3ccccc3NC2=O)cc1` (stereo unspecified) was tested, and the Potency was “inactive”.
`Cc1ccc(OCCCn2c(=O)oc3ccccc32)cc1` was tested, and the Potency was “inactive”.
`CC1=C/C(=N\S(=O)(=O)c2ccccc2)C(C(C)C)=CC1=O` was tested, and the Potency was “inactive”.
`Cc1ccc(NNC(=O)c2c(F)cccc2Cl)cc1Cl` was tested, and the Potency was “inactive”.
`Oc1ccc(N=Cc2sc3ccccc3c2Cl)cc1` was tested, and the Potency was 15 µM (active).
With `CC(C)c1cnc(NC(=O)Cc2ccccc2)s1` the Potency was “inactive”.
In the case of `CCCn1c(SCC(=O)Nc2c(C)cccc2C)nnc1C(C)C`, the Potency is reported as “inactive”.
With `O=C(c1ccncc1)c1ccc([N+](=O)[O-])cc1` the Potency was “inactive”.
With `Cc1cc(=O)[nH]c(SCC(=O)N2c3ccccc3CC2C)n1` (stereo unspecified) the Potency was “inactive”.
In the case of `O=C(Nc1cccc(Cl)c1)c1cc([N+](=O)[O-])ccc1N1CCN(CCO)CC1`, the Potency is reported as “inactive”.
For `CCOC(=O)c1ccc(NC(=S)N2CCCC2)cc1`, the Potency was “inactive”.
`C=C(C)CSc1nc(N)c2c3c(sc2n1)CCC3` was tested, and the Potency was “inactive”.
For `O=C(Nc1cccc(C(=O)N2CCCC2)c1)c1ccccc1`, the Potency was “inactive”.
For `COCCCNC(=S)N1CCCC(c2nc3cc(C)c(C)cc3[nH]2)C1` (stereo unspecified), the Potency was “inactive”.
For `CCOC(=O)C(=Cc1ccccc1OC)C(=O)OCC`, the Potency was “inactive”.
With `O=C(c1ccco1)N1CCN(C(=O)C2CC(c3ccc(Cl)c(Cl)c3)=NO2)CC1` (stereo unspecified) the Potency was “inactive”.
`O=C(CCc1ccccc1)NNC(=O)c1ccc(Br)cc1` was tested, and the Potency was “inactive”.
In the case of `CCOc1ccc(S(=O)(=O)NCCSc2ccccc2)cc1`, the Potency is reported as 6.31 µM (active).
In the case of `Cc1ccc(S(=O)(=O)N(CC(=O)N2CCc3ccccc3C2)c2cccc(Cl)c2)cc1`, the Potency is reported as 0.562 µM (active).
With `CCN1CCN(CC(=O)Nc2sc3c(c2C#N)CCC3)CC1` the Potency was “inactive”.
`O=C(NC1CCCC1)C(c1ccc(N2CCOCC2)cc1)N(C(=O)c1ccco1)c1ccccc1F` (stereo unspecified) was tested, and the Potency was “inactive”.
In the case of `CC(c1ccco1)N(C(=O)COc1ccccc1[N+](=O)[O-])c1ccccn1` (stereo unspecified), the Potency is reported as “inactive”.
`Cc1cccc(OCCC(=O)Nc2cc(S(=O)(=O)N3CCCCC3)ccc2N2CCOCC2)c1` was tested, and the Potency was “inactive”.
In the case of `CCC(C)NC(=O)/C=C/c1ccc(S(=O)(=O)NCc2ccco2)cc1` (stereo unspecified), the Potency is reported as 17.8 µM (active).
For `CCC(C)NC(=O)CCCc1ccccc1` (stereo unspecified), the Potency was “inactive”.
`C=CCOC(=O)NC(c1ccc(F)c(F)c1)C(C(=O)COC)C(=O)OC` (stereo unspecified) was tested, and the Potency was “inactive”.
For `C=Cn1c(C(=O)O)ccc1-c1ccc(OC)cc1`, the Potency was “inactive”.
In the case of `CCc1ccc(NC2Nc3cc(C)nn3S2)cc1` (stereo unspecified), the Potency is reported as 10 µM (active).
In the case of `c1ccc(-c2cc(N3CCCCC3)c3ccccc3n2)cc1`, the Potency is reported as “inactive”.
For `C=CC1=C2C=C(C3CC3)N(C(CO)CO)C=C2C(=O)C(C)(OC(=O)c2ccco2)C1=O` (stereo unspecified), the activity, negative = inhibition was -4.41% [at 13.5 µM] (inactive).
`CC1Cc2cc(/C(O)=C3\C(=O)C(=O)N(CCN4CCOCC4)C3c3ccccc3F)ccc2O1` (stereo unspecified) was tested, and the Potency was “inactive”.
For `O=C(Nc1ccccc1N1CCOCC1)c1csc2c1CCCC2`, the Potency was “inactive”.
For `Clc1ccccc1CSc1nnc(-c2ccco2)c(-c2ccco2)n1`, the Potency was 10 µM (active).
In the case of `CC1CC(C)CN(C(=O)CSc2nnc(CSc3ncccn3)n2C)C1` (stereo unspecified), the Potency is reported as “inactive”.
With `CCN(CCn1cccn1)Cc1nc(-c2ccc(C(=O)OC)cc2)no1` the Potency was “inactive”.
`CC(C)(C)NC(=O)NC(=O)COC(=O)C1(C)CC1(Cl)Cl` (stereo unspecified) was tested, and the Potency was “inactive”.
With `COc1ccc(Cl)cc1-n1c(C)cc(C(=O)OCC(=O)N2CC(=O)Nc3ccccc32)c1C` the Potency was “inactive”.
With `COc1ccc(NS(=O)(=O)c2ccc(NC(=S)NC(=O)CC(C)C)cc2)cc1` the Potency was 12.6 µM (active).
With `O=C1c2ccccc2C(=O)N1c1ccccc1S(=O)C(F)(F)F` (stereo unspecified) the Potency was “inactive”.
For `CC(NC(=O)Nc1ccc2c(c1)OCO2)c1ccncc1` (stereo unspecified), the Potency was “inactive”.
In the case of `O=C(CSc1nnc(-c2ccco2)n1-c1ccccc1)NCCc1ccccc1`, the Potency is reported as “inactive”.
In the case of `CCN(CC)c1ccc2c(Nc3ccccc3)c(C=O)c(=O)oc2c1`, the Potency is reported as 1.58 µM (active).
In the case of `CC(=O)C1=C(C)NC(C)=C(C(C)=O)C1c1cn(-c2ccccc2)nc1-c1cccs1`, the Potency is reported as “inactive”.
For `CC(C)(C)C1CCc2c(sc3nc(SCC(N)=O)nc(N)c23)C1` (stereo unspecified), the Potency was “inactive”.
With `CO/N=C(\N)c1ccc([N+](=O)[O-])cc1` the Potency was “inactive”.
With `C=C(C)COc1ccc(-c2nc(N)ncc2-c2ccccc2OC)c(O)c1` the Potency was “inactive”.
In the case of `O=c1cc(O)nc(SCc2ccccc2Cl)[nH]1`, the Potency is reported as “inactive”.
With `Cc1ccccc1CS(=O)(=O)CC1(O)CCN(C(=O)c2cccc(C(F)(F)F)c2)CC1` the Potency was “inactive”.
In the case of `CC(=O)Oc1cccc(N2C(=O)C3CC=C(Cl)CC3C2=O)c1` (stereo unspecified), the Potency is reported as “inactive”.
In the case of `COc1ccccc1N1CCN(C(=O)C(=O)N/N=C/c2ccccc2F)CC1`, the Potency is reported as “inactive”.
In the case of `C=CCN(CC=C)S(=O)(=O)c1ccc(C(=O)Nc2sc3c(c2C(N)=O)CCCCC3)cc1`, the Potency is reported as 3.16 µM (active).
For `O=C(C1CCN(C2CCN(Cc3cccc4c3OCO4)CC2)CC1)N1CCOCC1`, the Potency was “inactive”.
In the case of `O=C(CC1CCCCC1)NCc1ccc(F)cc1`, the Potency is reported as “inactive”.
`O=c1cc(O)c(-c2cccc(C(F)(F)F)c2)c(Cl)[nH]1` was tested, and the Potency was “inactive”.
`COC(=O)C1=C(NC(=O)C(C)(C)C)CCS1` was tested, and the Potency was “inactive”.
In the case of `Cc1ccc(N(NC(=O)C(C)(C)O)C(=O)c2ccccc2)cc1C`, the Potency is reported as “inactive”.
In the case of `O=S(=O)(NN=C1CCCCCCC1)c1ccc(Br)cc1`, the Potency is reported as 11.2 µM (active).
`CCC1(C)Cc2c(sc3nnn(CC(=O)Nc4ccc(Cl)cc4)c(=O)c23)CO1` (stereo unspecified) was tested, and the Potency was “inactive”.
`Cc1cccc(N2CCN(C(c3ccccc3)c3nnnn3CC3CCCO3)CC2)c1C` (stereo unspecified) was tested, and the Potency was “inactive”.
